For 7 compounds, growth results are on record in PubChem BioAssay (NCI).

SMILES strings stand for the structures. This is part of a sample that, as a whole, favours compounds with a hit. Of some 83,000 tested, about 20% had one in any assay.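 Values shown are percent growth following 48 h exposure of cells in 96-well plates to a single concentration of compound; below 10 was considered active.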 A number with no mark means an inactive call. Calls of active or inactive are those of the source.

Holding throughout (assay): NCI-60 one-dose screen, 48 h (100 = growth as untreated, 0 = no growth, -100 = all killed)
Holding throughout (settings): 10 µM

For assay [1], the system named is HCT-15 colon.
The subject of assay [2] is HT29 colon.
For assay [3], the system named is SNB-75 CNS.
For assay [4], the system named is SNB-19 CNS.
Assay [5] deals with U251 CNS.
Assay [6] has as its system PC-3 prostate.
Assay [7] deals with SK-MEL-5 melanoma.
Assay [8] concerns UACC-62 melanoma.
Assay [9] has as its system LOX IMVI melanoma.
Assay [10] has as its system SK-MEL-28 melanoma.
Assay [11] relates to SK-MEL-2 melanoma.
Assay [12] concerns EKVX NSCLC.
The subject of assay [13] is SN12C renal.
The subject of assay [14] is UO-31 renal.
Assay [15] concerns TK-10 renal.
Assay [16] deals with ACHN renal.
The subject of assay [17] is CAKI-1 renal.
In assay [18] the test system is A498 renal.
Assay [19] relates to CCRF-CEM leukemia.
Assay [20] deals with MOLT-4 leukemia.

On to `COc1cc(/C=C/C(=O)c2ccc(NC(=O)CSc3nnc(-c4c[nH]c5ccccc45)n3-c3ccccc3)cc2)cc(OC)c1OC`, for which the growth in [1] was 23.5%; in [2], 51%; in assay [3] it was 94.9%; in assay [4], 68.9%; in [5] it was 18.7%; in assay [6], 65.6%. Moreover, the growth in assay [7] is 90.2%; in [8] it was 59.1%; in assay [9] it was 4.61% (active); in assay [10], 104%; in assay [11], 99.9%; in [12], 90.6%. Besides, the growth in assay [13] was 74.2%; in assay [14], 75%; in assay [15] it was 117%; in assay [16] it was 89.3%; in assay [17], 95.7%; in assay [18], 138%. Besides, the growth in assay [19] was 60.5%; in assay [20] it was 41.5%.

As for `CC(=O)Nc1ccc(-n2cnc3cc(-c4ccc(O)cc4)ccc32)cc1F`, the growth in assay [1] is 5.21% (active); in assay [2], -9.81% (active); in [3], 24.1%; in [4], 36.2%; in assay [5] it was 16.7%; in assay [6], 22.8%. The growth in [7] was 12.5%; in assay [8] it was 13.9%; in assay [9], 27.8%; in assay [10], 49.4%; in assay [11] it was 36.3%; in assay [12], 60.6%. Also, the growth in [13] is 21.5%; in assay [14] it was 20.7%; in assay [15], 49.2%; in [16], 20.4%; in assay [17] it was 17.9%; in assay [18] it was 72.4%. The growth in assay [19] was 8% (active); in assay [20] it was -0.0266% (active).

In the case of `O=C(c1ccc(Cl)cc1)C1[C@H](c2ccc(Br)cc2)[C@@H](c2ccccc2)NC12C(=O)Nc1ccc(Cl)cc12` (stereo not given in full), the growth in [1] is -87.6% (active); in assay [2], -49.4% (active); in assay [3], -4.86% (active); in assay [4], -8.73% (active); in [5], -80.8% (active); in [6], -30.5% (active). The growth was -68.5% (active) in assay [7]; -87.2% (active) in assay [8]; -100% (active) in [9]; -86.9% (active) in [10]; -77.7% (active) in [11]; -47.8% (active) in assay [12]. In addition, the growth in [13] was -92.5% (active); in assay [14] it was -29.2% (active); in [15], -17.4% (active); in assay [16], -17.2% (active); in [17], -92.7% (active); in [18] it was -16.9% (active). The growth in [19] is -17% (active); in assay [20], -28.8% (active).

On to `C/C(=N\N=C\c1ccc(N(C)C)cc1)c1ccc2c(c1)Nc1ccccc1S2`, for which the growth in [1] is 22%; in [2], 52.5%; in [3], 69.6%; in [4], 63.1%; in assay [5], 29.4%; in assay [6] it was 54%. Further, the growth was 36.1% in [7]; 70.7% in assay [8]; 55% in [9]; 85.7% in [10]; 84.6% in assay [11]; 47.1% in assay [12]. Besides, the growth in [13] was 49.8%; in assay [14] it was 57.4%; in assay [15], 70.6%; in assay [16] it was 50.8%; in assay [17], 56.5%; in assay [18] it was 86.4%. In addition, the growth in assay [19] was 59.5%; in assay [20] it was 34.3%.

As for `COc1ccc(-c2cc(-c3cc(C(=O)c4ccc(Br)cc4)n4ccc(C)cc34)nc(N)c2C#N)cc1`, the growth in assay [1] was 89.6%; in assay [2], 77.4%; in [3] it was 108%; in assay [4], 91.3%; in [5] it was 64.7%; in [6], 89.4%. The growth is 87.5% in [7]; 81.2% in assay [8]; 54.6% in assay [9]; 69.6% in [10]; 107% in assay [11]; 89.8% in assay [12]. The growth is 92.9% in assay [13]; 64.3% in assay [14]; 132% in [15]; 81.8% in assay [16]; 68.1% in assay [17]; 134% in assay [18]. Further, the growth in assay [19] is 98.2%; in assay [20], 101%.

Consider `O=c1c2ccccc2nc(COc2ccccc2)n1/N=C/c1ccc(F)cc1`, for which the growth in [1] was 76.5%; in assay [2], 61.4%; in [3] it was 105%; in assay [4], 87.7%; in assay [5] it was 101%; in [6], 76.2%. Moreover, the growth in [7] was 68.5%; in assay [8], 62.9%; in [9], 94.9%; in assay [10], 96%; in [11], 94.5%; in assay [12], 92.1%. Moreover, the growth in [13] is 86.5%; in assay [14] it was 84.4%; in assay [15] it was 105%; in assay [16], 91.1%; in assay [17], 94.3%; in [18], 106%. Besides, the growth in assay [19] was 86.2%; in assay [20] it was 72.9%.

In the case of `Cc1ccc(-c2nc(Nc3ccc(C)c(S(N)(=O)=O)c3)c3ccccc3n2)cc1`, the growth in [1] is 50.7%; in [2], 43.1%; in assay [3], 116%; in [4], 91.4%; in [5], 18.6%; in assay [6], 43.9%. For the same compound, the growth in [7] was 86.7%; in assay [8], 87.8%; in [9] it was 2.94% (active); in assay [10], 113%; in assay [11], 118%; in assay [12] it was 81.1%. For the same compound, the growth in assay [13] was 69%; in assay [14], 85.9%; in [15] it was 120%; in [16], 64.1%; in assay [17], 91%; in assay [18] it was 106%. The growth in [19] was 85.1%; in assay [20] it was 71.5%.
